For 57 compounds, Potency and max response results are on record in PubChem BioAssay AID651813 (National Center for Advancing Translational Sciences (NCATS), 2012).

The whole screen tested about 2,100 compounds, of which about 1,100 (52%) were called active. Roughly 27% stayed inconclusive and do not appear here. So high a share suggests a set chosen from earlier hits. Some of the results follow. A number with no mark means an inactive call. Calls come from the whole dose curve; as a rule, active = well fitted inhibition curve with a large enough effect; inconclusive = small, poorly fitted or top-dose-only effect; inactive = no such curve, though single readings can be large or run the other way.
Potency is the fitted concentration of half-maximal effect.

The assay deals with DNA dC->dU-editing enzyme APOBEC-3G (Homo sapiens) (UniProt Q9HC16). The assay is described as follows: qHTS for inhibitors of Vif-A3G interactions: Cherry picks counterscreen.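 For max response: max response given as percent of control signal.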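 Note: hits raise yellow fluorescence by blocking Vif-driven A3G-eYFP degradation; nearly all actives have a fitted effect of over 70% in size.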 Conditions: HeLa A3G-eYFP + Vif (tagged APOBEC3G with the HIV-1 protein that degrades it), eYFP fluorescence, 24 h. Put shortly: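 HeLa cells stably expressing A3G-eYFP and Vif were treated for 24 h at 37 deg C with compounds at several concentrations; yellow fluorescence (Ex 488 nm, Em 500-530 nm) read by Acumen Explorer, MG132 as positive control.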
Chain of DNA dC->dU-editing enzyme APOBEC-3G (Homo sapiens) (Q9HC16 whole entry, looked up): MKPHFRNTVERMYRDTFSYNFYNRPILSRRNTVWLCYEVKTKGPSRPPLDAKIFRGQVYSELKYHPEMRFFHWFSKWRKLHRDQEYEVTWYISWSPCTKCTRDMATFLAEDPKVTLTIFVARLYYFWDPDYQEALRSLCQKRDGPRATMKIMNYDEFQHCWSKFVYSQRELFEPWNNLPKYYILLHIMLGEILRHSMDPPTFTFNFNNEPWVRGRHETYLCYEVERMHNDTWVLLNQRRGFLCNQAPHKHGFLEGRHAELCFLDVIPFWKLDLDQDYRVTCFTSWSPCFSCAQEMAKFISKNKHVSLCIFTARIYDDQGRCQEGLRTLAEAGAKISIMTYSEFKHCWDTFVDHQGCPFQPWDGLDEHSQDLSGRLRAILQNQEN
Consider `Cc1nc2ccc(NC(=O)c3cc(S(=O)(=O)N(C)c4ccccc4)ccc3Cl)cc2s1`, for which the Potency was 16.4 µM (active). As to `CN(C)c1ccc(/C=C/C(=O)c2ccc(O)cc2)cc1`, the max response is 57%. As to `COc1ccc(NC(=O)c2oc3ccc(S(=O)(=O)N4CCOCC4)cc3c2C)cc1`, the max response was 9.65%. Turning to `CNC(=S)N/N=C/c1ccc(N2CCOCC2)s1`, the max response is 10.6%. `C/C(=N/Nc1ccc([N+](=O)[O-])cc1)c1c[nH]c2ccccc12`: the Potency was 18.4 µM (active).

Consider `CSc1nc2ccccc2cc1/C=C(\C#N)c1ccccc1`, for which the Potency is 6.27 µM (active).

`Cn1cc(/C=C/c2ccnc3ccccc23)c2ccccc21`: the Potency is 20.6 µM (active). Take `COc1ccc(-n2c(O)c(/C=N/NS(=O)(=O)c3cccc([N+](=O)[O-])c3)c3ccccc3c2=O)cc1OC`: the Potency is 12.5 µM (active). On to `Oc1ccc(C=NNC(=S)Nc2ccc(F)cc2)c(O)c1`, for which the max response is -25.9%. Regarding `COc1ccc(/C=N/NC(=O)c2cc(OC)c(OC)c(OC)c2)cc1CN1CCc2cc(OC)c(OC)cc2C1C` (configuration not stated), the Potency is 12.5 µM (active). On the same count and under the same terms, next, `CCOc1ccccc1Nc1nnc(-c2cc3cc(OC)ccc3oc2=O)s1`: 5.17 µM (active). Consider `COc1cc(CCC(=O)Nc2nnc(C)s2)cc(OC)c1OC`, for which the Potency was 8.86 µM (active). In the case of `C1=Cc2ccccc2/C1=C\c1cc2c3c(c1)CCCN3CCC2`, the Potency is 13 µM (active).

As for `O=C(CN1C(=O)CSc2ncccc21)Nc1cccc(Cl)c1`, the Potency is 23.1 µM (active). Consider `ClCC1NCC(c2ccccc2Cl)c2c1[nH]c1ccccc21` (configuration not stated), for which the max response was -28%.

Regarding `Cc1cc(NC(=O)/C(C#N)=C\c2ccc(-c3ccc(SC(F)F)cc3)o2)n(-c2ccccc2)n1`, the Potency is 2.59 µM (active). As for `Cc1ccc2nc(SCC(=O)Nc3ccc4sc(C)nc4c3)c(C#N)cc2c1`, the Potency was 18.4 µM (active). For `COc1ccc(/C=N/NC(=O)c2cccnc2)cc1COc1ccc(NC(C)=O)cc1`, the Potency was 12.5 µM (active).

`COc1ccc2c(c1)c1nc3ccccc3nc1n2CC(=O)OC(C)C`: the max response was -18.3%.

For `CCOc1cc(N(CC)CC)ccc1/C=C(/C#N)c1nc2ccccc2[nH]1`, the max response is 57.6%. For `CCn1c(O)c(/C=N/N=C/c2ccc(OC)cc2)c2cc(C3=NNC(=O)CC3)ccc21`, the Potency is 13 µM (active).

For `O=C(NC(=S)N1CCN(c2ccccn2)CC1)c1ccccc1`, the max response was -0.54%.

Consider `CCSc1nnc(-c2sc3nnc(-c4ccccc4)c(-c4ccccc4)c3c2N)o1`, for which the Potency was 4.61 µM (active). As to `Cc1ccc2nc(/C(C#N)=C/c3ccc(O)c(O)c3)[nH]c2c1`, the max response is 43.5%. For the compound `CCOC(=O)c1ccc(NC(=O)CSc2nc(-c3cccs3)cc(C(F)(F)F)c2C#N)cc1`, the Potency was 23.1 µM (active). On to `Cc1ccc(Nc2nc(Cl)c(C=O)s2)cc1Cl`, for which the Potency was 13 µM (active).

As to `COc1cc(NC(=O)c2ccco2)c(C(=O)OCC(=O)c2c[nH]c3ccccc23)cc1OC`, the max response was -2.18%. The same measure, in the same setting: in the case of `CCCOc1ccc(NC(=O)CC2C(=O)N(c3ccc(OCC)cc3)C(=S)N2C2CC2)cc1` (configuration not stated) it was -18.2%. Regarding `CCOc1cc(C)nc(NCc2ccccc2)n1`, the max response was -21.7%.

With `Cc1ccc(NC(=O)CO/N=C/c2ccc(N(C)C)cc2)cc1`, the Potency was 23.1 µM (active).

Regarding `Nc1c(C(=O)c2ccccc2)sc2snc(SCC(=O)c3ccccc3)c12`, the Potency is 14 µM (active).

On to `CC1=C(C(=O)Nc2cccc(F)c2)C(c2ccsc2)C2=C(CC(C)(C)CC2=O)N1` (configuration not stated), for which the Potency is 1.98 µM (active). The same measure, in the same setting: next, `CC1CC(C)CN(CC(=O)c2c[nH]c3ccccc23)C1` (configuration not stated): 18.4 µM (active). In the case of `CC(C)(C)c1ccc(Oc2ccc(NC(=O)c3ccccc3C(=O)O)cn2)cc1`, the max response was 6.3%. Take `CCN(CC)c1ccc(/C=c2/sc3nnc(-c4ccccc4C)n3c2=O)cc1`: the Potency is 23.1 µM (active). Still for that read-out and setting: next, `CS(=O)(=O)Nc1ccc(C2=NN(S(=O)(=O)c3ccccc3)C(c3cccs3)C2)cc1` (configuration not stated): 20.6 µM (active); `C=CCNc1nc2cc(-c3cccc(Cl)c3)sc2c(=O)n1C`: 14 µM (active). On the same count and under the same terms, in the case of `COc1ccc(C2=CC(c3ccc(N(C)C)cc3)n3nnnc3N2)cc1` (configuration not stated) it was 23.1 µM (active). On to `CCCSc1nnc(N2C(=O)C(O)=C(C(=O)c3ccco3)C2c2ccccc2F)s1` (configuration not stated), for which the max response was -7.3%.

Regarding `Cc1cc(C(=O)N/N=C/c2ccc3c(c2)OCO3)c2ccccc2n1`, the Potency is 7.9 µM (active).

For `O=[N+]([O-])c1ccc(-c2ccc(/C=N/Nc3nc(NCc4ccccc4)nc(N4CCOCC4)n3)o2)cc1`, the Potency was 10.3 µM (active). Still for that read-out and setting: in the case of `CCN(CC)c1ccc(/C=C/c2ccnc3ccccc23)cc1` it was 14.6 µM (active). On to `Cc1ccc(CNC(=O)Cn2cc(C(=O)c3ccc(Cl)cc3)c(=O)c3ccc(C)nc32)cc1`, for which the max response was -25%. For `Cc1cc2nc(SCCOC(=O)Nc3cccc(Cl)c3)nc(C)c2cc1C`, the max response is 0.137%. The same measure, in the same setting: next, `Cc1ccc(O)c(Nc2c3ccccc3nc3ccccc23)c1`: 10.9%. Take `Cc1cc(C)cc(NC(=O)/C=C/c2ccc([N+](=O)[O-])s2)c1`: the Potency was 13 µM (active). Turning to `CC(=O)c1c(C)[nH]c(C(=O)Nc2ccc(Cl)cc2F)c1C`, the max response was -22.8%.

As to `COc1ccc(NC(=O)COC(=O)c2cc(OC)c(OC)cc2NC(=O)c2ccco2)cc1OC`, the max response was 9.25%. With `CS(=O)(=O)Nc1ccc(C2=NN(S(C)(=O)=O)C(c3ccc4c(c3)OCO4)C2)cc1` (configuration not stated), the Potency is 14 µM (active). The same measure, in the same setting: in the case of `CCOc1cc(S(=O)(=O)NCc2ccc(OC)cc2)c(OCC)cc1-n1cnnn1` it was 8.86 µM (active); in that of `CCc1nnc(NC(=O)CSc2nnc(-c3ccccc3O)n2-c2ccc(C)cc2C)s1`, 6.27 µM (active). As for `CC(C)OC(=O)c1cc(C(=O)c2cc(F)ccc2O)coc1=N`, the Potency was 20.6 µM (active). On to `CCCn1nc(C(=O)N2CC(=O)Nc3ccccc32)c2ccccc2c1=O`, for which the Potency is 7.04 µM (active). For the compound `O=C(Nc1ccccc1-c1nc2ccccc2[nH]1)c1ccc(N2C(=O)CCC2=O)cc1`, the Potency was 18.4 µM (active). Still for that read-out and setting: in the case of `Cc1[nH]c2ccccc2c1/C=N/NC(=O)c1cc(-c2ccncc2)nc2ccccc12` it was 9.94 µM (active).

Turning to `O=C(NC(=S)Nc1ccc(-c2ccccc2)cc1)c1ccccc1`, the max response was 2.13%. Turning to `C=CCN1C(=O)c2ccc(C(=O)N(CC(C)C)c3c(N)n(CCCC)c(=O)[nH]c3=O)cc2C1=O`, the max response is 1.27%.
